Measurements from PubChem BioAssay (NCI).
Compounds without any hit were thinned out: in the full panel of roughly 79,000, 15% have a hit. Calls of active or inactive are those of the source. No stated cut-off is given here; in the data, active means growth inhibition above about 70%; inactive means the rest.

Assays:
[1] = NCI Yeast Anticancer Drug Screen. Data for the wt1 strain (AID 149);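 further: 0% = growth of vehicle-treated wt1 cultures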; settings: S. cerevisiae wt1 strain (SPY 50644) growth inhibition, hits give high values
Summary of the method: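 Growth inhibition read against vehicle controls after compound exposure of the wt1 yeast strain.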

[2] = NCI Yeast Anticancer Drug Screen. Data for the rad50EPP+ strain (AID 151);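 further: 0% = growth of vehicle-treated control cultures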; settings: S. cerevisiae rad50 mutant strain, hits give high values
Summary of the method: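 Measured: growth inhibition of rad50EPP+ yeast. Reference: vehicle-treated controls. Screen uses strains with defined genetic alterations in DNA damage repair or cell cycle control.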

[3] = NCI Yeast Anticancer Drug Screen. Data for the rad50 strain (AID 155);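 further: 0% = growth of vehicle-only cultures of the same strain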; settings: S. cerevisiae rad50 strain growth inhibition, hits give high values
Summary of the method: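 Readout: growth inhibition relative to vehicle-treated cultures. Compound exposure was carried out in a genetically defined yeast strain deficient in DNA damage repair.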

[4] = NCI Yeast Anticancer Drug Screen. Data for the mec2-1 strain (AID 157); settings: S. cerevisiae mec2-1 strain, hits give high values
Summary of the method: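 Compounds were applied to mec2-1 yeast cells. Their growth was then compared with that of vehicle-treated cultures to give growth inhibition.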

[5] = NCI Yeast Anticancer Drug Screen. Data for the rad14 strain (AID 159);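 further: 0% = growth of vehicle-treated control cultures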; settings: S. cerevisiae rad14 strain growth inhibition, hits give high values
Summary of the method: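 Growth inhibition vs vehicle controls; genetically altered yeast strain (DNA damage repair defect) treated with test compounds.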

[6] = NCI Yeast Anticancer Drug Screen. Data for the sgs1 mgt1 strain (AID 161);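 further: 0% = growth of cultures given vehicle only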; settings: S. cerevisiae sgs1 mgt1 strain, hits give high values
Summary of the method: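 Percent growth inhibition was derived by comparing compound-exposed mutant yeast with vehicle-exposed cultures. The strain carries alterations in DNA damage repair.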

[7] = NCI Yeast Anticancer Drug Screen. Data for the CLN2oe strain (AID 163);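 further: 0% = growth of vehicle-only control cultures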; settings: S. cerevisiae CLN2oe strain, hits give high values
Summary of the method: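 Cells of an engineered yeast line with disturbed cell-cycle regulation are treated with compound. Inhibition of growth is then calculated relative to the vehicle-treated reference.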

[8] = NCI Yeast Anticancer Drug Screen. Data for the cln2 rad14 strain (AID 165);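 further: 0% = growth equal to vehicle treated cultures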; settings: S. cerevisiae cln2 rad14 strain, hits give high values
Summary of the method: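 Strain: cln2 rad14 yeast, altered in cell cycle control and DNA damage repair. Read-out: growth inhibition vs vehicle.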

[9] = NCI Yeast Anticancer Drug Screen. Data for the bub3 strain (AID 167); settings: S. cerevisiae bub3 mutant strain, hits give high values
Summary of the method: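 Readout: yeast growth inhibition, expressed relative to vehicle-only wells. The test organism is a mutant strain from a panel with lesions in DNA repair or checkpoint genes.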

[10] = NCI Yeast Anticancer Drug Screen. Data for the wt2 strain (AID 169);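 further: 0% = growth of vehicle-treated yeast cultures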; settings: S. cerevisiae wt2 strain growth inhibition, hits give high values
Summary of the method: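 Growth of compound-treated yeast is measured and expressed as inhibition relative to vehicle-only controls.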

[11] = NCI Yeast Anticancer Drug Screen. Data for the mlh1 strain (AID 171);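 further: 0% = growth of vehicle-treated control cultures of the same strain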; settings: S. cerevisiae mlh1 strain growth inhibition, hits give high values
Summary of the method: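 Test agents were incubated with yeast bearing a defined DNA damage repair or cell cycle control alteration; values are growth inhibition normalised to vehicle-treated cultures.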

[12] = NCI Yeast Anticancer Drug Screen. Data for the sgs1 strain (AID 173);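 further: 0% = growth of vehicle-only control cultures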; settings: S. cerevisiae sgs1 mutant, hits give high values
Summary of the method: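 Strain with an altered DNA repair or cell cycle pathway exposed to compound. Growth then measured. Value = inhibition versus vehicle control.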

[13] = NCI Yeast Anticancer Drug Screen. Data for the mlh1 rad18 strain (AID 175); settings: S. cerevisiae mlh1 rad18 strain growth inhibition, hits give high values
Summary of the method: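 A repair-deficient yeast strain is exposed to test compound, and growth is scored relative to vehicle-treated controls.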

[14] = NCI Yeast Anticancer Drug Screen. Data for the rad18 strain (AID 177); settings: S. cerevisiae rad18 mutant growth inhibition, hits give high values
Summary of the method: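 DNA-repair-defective yeast; compound treatment; growth inhibition scored against vehicle.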

[15] = at 5.0 µM (retest, dose inferred, filed as 0.5)
[16] = at 50.0 µM (retest, dose inferred, filed as 5.0)

Measured: growth inhibition

CC1(C)C(C=O)=CCC1CC(N)=O (stereo not drawn)
active: [2]; at 100.0 µM 93% | [3]; at 50.0 µM 98.5% | [4]; at 50.0 µM 98% | [4]; at 100.0 µM 96% | [5]; at 100.0 µM 99% | [6]; at 50.0 µM 87.3% | [9]; at 50.0 µM 99.2% | [9]; at 100.0 µM 93% | [10]; at 100.0 µM 83% | [11]; at 100.0 µM 96% | [12]; at 100.0 µM 99% | [13]; [16] 71% | [13]; at 50.0 µM 88.7%
inactive: [1]; at 1.2 µM -1% | [1]; at 3.7 µM 0% | [1]; at 11.0 µM 2% | [1]; at 33.0 µM 3% | [1]; at 100.0 µM 29% | [2]; at 1.2 µM 1% | [2]; at 3.7 µM -2% | [2]; at 11.0 µM 0% | [2]; at 33.0 µM 20% | [3]; at 1.2 µM -1% | [3]; at 3.7 µM -1% | [3]; [15] -2% | [3]; at 11.0 µM -1% | [3]; at 33.0 µM 1% | [3]; [16] 43% | [3]; at 100.0 µM 40% | [4]; at 1.2 µM 0% | [4]; at 3.7 µM 2% | [4]; [15] 4% | [4]; at 11.0 µM 1% | [4]; at 33.0 µM 7% | [4]; [16] 39% | [5]; at 1.2 µM -3% | [5]; at 3.7 µM -2% | [5]; at 11.0 µM -3% | [5]; at 33.0 µM 6% | [6]; [15] -3% | [6]; [16] -2% | [7]; at 1.2 µM -5% | [7]; at 3.7 µM -2% | [7]; at 11.0 µM -1% | [7]; at 33.0 µM -2% | [7]; at 100.0 µM 12% | [8]; [15] -3% | [8]; [16] 4% | [8]; at 50.0 µM 38.4% | [9]; at 1.2 µM -3% | [9]; at 3.7 µM -7% | [9]; [15] -19% | [9]; at 11.0 µM -2% | [9]; at 33.0 µM -5% | [9]; [16] -8% | [10]; at 1.2 µM -1% | [10]; at 3.7 µM 1% | [10]; at 11.0 µM 4% | [10]; at 33.0 µM 9% | [11]; at 1.2 µM 2% | [11]; at 3.7 µM 0% | [11]; at 11.0 µM 4% | [11]; at 33.0 µM 9% | [12]; at 1.2 µM -1% | [12]; at 3.7 µM 4% | [12]; at 11.0 µM 6% | [12]; at 33.0 µM 23% | [13]; [15] -6% | [14]; at 1.2 µM 0% | [14]; at 3.7 µM 0% | [14]; at 11.0 µM 22% | [14]; at 33.0 µM 6% | [14]; at 100.0 µM 54%
